# RXFP1 antag: RXFP1 (human) relaxin receptor antagonism | HEK293-RXFP1, relaxin-stimulated cAMP HTRF, 30 min; active compounds read low | activity change, negative = inhibition, % at 57.5 µM | 0.59% of 350,000 active | AID 1259400;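 active means activity change of -60% or lower, but not beyond a set lower limit; inconclusive means change between -60% and -40%, or beyond the set limit; inactive means change above -40%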; further: on the % scale 0 is the no-effect control and ±100 the full control effect
# pAkt inh: blocks phosphorylation of Akt; Neuro2A IGF-stimulated pAkt S473 HTRF, 20 min; active compounds read low; activity change, % for hits at 50 µM; 0.32% of 360,000 active; AID 651550; in the data active means activity change below about -80%; inconclusive means mostly about -51% to -80%; further: on the % scale 0 is the no-effect control and ±100 the full control effect
#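 Single-point screen (50 µM final compound) in Neuro2A cells stimulated 20 min with 6 nM IGF at 37 deg C. After lysis, Ser473-phosphorylated Akt read by HTRF (ex 330 nm, em 615/665 nm) as the 665/615 ratio.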
# RXFP1 ag: agonists of human relaxin receptor RXFP1; Q9HBX9; AID 2676; HEK293T-RXFP1 cAMP TR-FRET, 30 min; response scale: percent of porcine relaxin response, buffer zero; Potency, µM (titrated, usually from 57.5 µM), inactives show top-dose activation, hits mostly activators; 0.3% of 370,000 active; active means well fitted activation curve with a large enough effect; inconclusive means small, poorly fitted or top-dose-only effect; further: potency means the concentration at half of the fitted maximal effect; on the % scale 0 is the no-effect control and ±100 the full control effect; nearly all actives have a fitted effect of over 60% in size
#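 HEK293 cells stably expressing RXFP1, treated 30 min at 37C with compounds plus PDE4 inhibitor Ro 20174; cAMP measured by HTRF TR-FRET. Normalized to buffer and 29 nM porcine relaxin; EC50 by Hill fit.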
# gsp antagonist: antagonists of gsp mutant (McCune-Albright syndrome). gsp-mutant cells, cAMP HTRF, 30 min. Potency, µM (doses to about 76.9 µM), inactives show top-dose activity change, negative = inhibition, usual class: inhibitors. 0.4% of 340,000 active. AID 624288; calls by dose curve; cell line not stated here;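 further: intracellular cAMP measured with PDE inhibitor Ro 20-1724 present during compound exposure; potency means the concentration at half of the fitted maximal effect; on the % scale 0 is the no-effect control and ±100 the full control effect; nearly all actives have a fitted effect of over 65% in size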
#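 HTRF cAMP read-out (cAMP-d2 plus anti-cAMP antibody-K in lysis buffer, 30 min RT). Before lysis, cells are exposed to compounds with […] for 30 min at 37C in DPBS containing Ca/Mg, BSA and Tween 20.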
# gsp ag: gsp mutant agonism | 0.13% of 340,000 active | gsp mutant cells, cAMP HTRF, 30 min | AID 624287 | Potency, µM (highest dose often 76.9 µM), for inactives: top-dose activation (cAMP increase), usual class: activators; active means well fitted activation curve with a large enough effect; inconclusive means small, poorly fitted or top-dose-only effect, or another doubt; inactive means no such curve, though single readings can be large or run the other way; cell line not stated here;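 further: phosphodiesterase inhibitor Ro 20-1724 added with compounds to block cAMP breakdown; potency means the concentration at half of the fitted maximal effect; nearly all actives have a fitted effect of over 60% in size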
#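 Cells stably selected in G418 were plated at 2000/well, grown 16-24 hr, then given compounds in DMSO with the PDE inhibitor […] (300 uM solution added) for 30 min at 37C; cAMP was read by HTRF.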
# Numbers without * were called inactive; i = inactive; ? = inconclusive; . = no result shown; [ ] = remark or other dose. Most compounds without a hit are left out; they make up all but 1.2% or so of the library.
SMILES,RXFP1 antag,pAkt inh,RXFP1 ag,gsp antagonist,gsp ag
COc1ccccc1CNC(=O)C1CCCN(c2nc3ccccc3n3cccc23)C1 (configuration not stated),-16,.,0%,.,.
O=C(NCCc1ccccc1)c1cc(S(=O)(=O)N2CCOCC2)ccc1F,-4,i,0%,1%,28%
Cc1[nH]n2c(=O)c3c(nc2c1-c1cccc2ccccc12)CCC3,0,-114%*,1%,-13%,3%
C/C=C/c1ccc(OCCCNC)c(OC)c1,3,-119%*,0%,16%,14%
CCCOc1ccc(-c2nonc2NC(=O)c2ccco2)cc1OCCC,-1,.,-1%,.,.
CCN(CC)c1c([N+](=O)[O-])c(=O)n(C)c2ccccc12,-35,i,-1%,-8%,-9%[15.4 µM]
CC(=O)N1c2ccccc2CC1C(=O)NCc1cccc(Cl)c1 (configuration not stated),-21,.,0%,.,.
COC(=O)Cc1ccc(NC(=O)c2ccc3c(c2)C(=O)N(Cc2cccnc2)C3=O)cc1,4,i,2%,-11%,-19%
CC1CN(C(=O)COc2ncnc3ccccc23)CC(C)O1 (configuration not stated),6,-105%*,-3%,3%,8%
CCc1cccc2c(SC(C)C(=O)NCC3CCCO3)nc(-c3ccccc3)nc12 (configuration not stated),7,i,-2%,0%,-6%
CCOc1cc(CNCCO)cc(Br)c1OCc1ccc(Cl)cc1Cl,-92*,.,2%,6%,18%
NC(=S)n1[nH]c(-c2ccc([N+](=O)[O-])cc2)c(N=Nc2ccccc2[N+](=O)[O-])c1=O,-5,i,0%,-10%,1%
C=CCn1c(-c2csc(-c3ccccc3)n2)n[nH]c1=S,-24,-106%*,9%,-5%,?
CCCCNC(=O)c1ccc(Cn2c(=S)[nH]c3c([nH]c4ccc(OC)cc43)c2=O)cc1,-85*,i,3%,-2%,0%
CCCN(CCC)CCCNC(=O)c1cc2c(=O)oc3ccc(C)cc3c2s1,.,.,18%,.,.
Cc1ccc(-c2nnc(N3CCN(C(=O)c4cccs4)CC3)c3ccccc23)cc1,-4,i,1%,45µM*,-12%
O=C(CN1C(=O)/C(=C/c2ccccc2Cl)SC1=S)NC1C=CS(=O)(=O)C1 (configuration not stated),-61*,i,2%,-15%,2%
Cc1nc2c(C(=O)NCc3ccccc3)c[nH]n2c(=O)c1Cc1ccccc1Cl,-60*,.,1%,.,.
CC1CCN(CCCNC(=O)c2cc(Sc3ccc(F)cc3)nc3ccccc23)CC1,-3,.,10%,.,.
O=C1Nc2ccccc2N(O)N1c1cc(-c2ccccc2Cl)no1,7,-110%*,0%,-34%,-31%
O=c1[nH]sc2cc(Cl)ccc12,19,.,.,.,.
Cc1ccc2[nH]c(O)c(N=NC(=O)c3ccc(NS(=O)(=O)c4cccs4)cc3)c2c1,-3,i,0%,-33%,-145%
CCOC(=O)c1cc(-c2ccc(F)cc2)n(CCC(=O)NCCc2ccc(C)cc2)c1C,-23,.,-2%,.,.
CCOC(=O)c1c(NC(=O)C(C)OC(=O)c2ccc(NC(=O)CC#N)cc2)sc2c1CCCC2 (configuration not stated),1,i,1%,-15%,4%
Cc1cc(Cl)ccc1OCC(=O)N(Cc1ccco1)Cc1ccccc1F,-61*,.,0%,.,.
CSc1cccc(NC(=O)C2CCN(S(=O)(=O)c3cnc[nH]3)CC2)c1,-63*,i,3%,10%,-6%
CC1OC(OC2C(CO)OC(OCC3OC(OC(=O)[C@@]45CCC(C)(C)C[C@@H]4C4=CC[C@@H]6[C@@]7(C)CCC(OC8OCC(O)C(O)C8OC8OC(C)C(O)C(O)C8O)[C@@](C)(CO)C7CC[C@@]6(C)[C@]4(C)CC5)C(O)C(O)C3O)C(O)C2O)C(O)C(O)C1O (some centres not stated),.,i,.,40µM*,.
CCN(CC)C(=O)CSc1ncnc2sc(-c3ccccc3)cc12,-29,.,3%,40µM*,6%
CCOC(=O)C(=O)CCc1ccccc1,-6,.,.,.,.
